The values below come from PubChem BioAssay AID652136 (The Scripps Research Institute Molecular Screening Center, 2013).

Each structure is given as a SMILES string. About 1,900 (79%) of roughly 2,400 compounds were called active. So high a share suggests a set chosen from earlier hits. Not all results are given here. Unmarked numbers belong to inactive results.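 Rule for the calls: active = inhibition above the mean of all tested compounds plus 3 SD (cut at about 3% in these data); inactive = the rest.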

The nature of this experiment: SF-1 AF-2 mutant transactivation artefacts – cell-based, luminescence, counter-screen for DAX1 inhibitor project (AID 652136).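 Note: 0% = DAX-1 transfected cells with DMSO and 100% = cells without DAX-1 with DMSO.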 The settings on record: HEK293 StAR-luciferase, SF-1 AF2 mutant, at 6.8 µM, stronger effect = higher value.
`O=C(Nc1ccccc1)Nc1nc2ccccc2s1`: the inhibition (as a rule, the relative decrease from the control value, in per cent) is 10.3% (active).
Turning to `O=C(c1cc(-c2cccs2)on1)N1CCCCC1`, the inhibition was 4.85% (active).
Consider `CCCNC(=O)C1CC(=O)N(c2ccc(OCc3ccccc3)cc2)C1` (configuration not stated), for which the inhibition was 4.36% (active).
Regarding `Cc1ccnc(NC(=O)CNC(=O)c2ccccc2)c1`, the inhibition is 2.35%.
For the compound `O=C(NCCOc1ccccc1)c1ccccc1F`, the inhibition is 6.6% (active).
In the case of `CC1CCN(C(=O)COC(=O)c2cc(=O)[nH]c3ccccc23)CC1`, the inhibition was 5.98% (active).
With `CC1CCCN(c2ccc(C(=O)NCCc3ccccc3)cn2)C1` (configuration not stated) the figure was 3.59% (active); with `CN1CCN(c2ccc(NC(=O)c3ccc4c(c3)OCCO4)cc2Cl)CC1`, 4.72% (active).
In the case of `COc1ccc(CCOC2OC(CO)C(OC(=O)/C=C/c3ccc(O)c(OC)c3)C(O[C@H]3O[C@@H](C)[C@H](O)[C@@H](O)[C@H]3O)C2O)cc1O` (some centres not stated), the inhibition is 1.22%.
For `Cc1cc(C(=O)NCCc2ccc(Cl)cc2)c(C)o1`, the inhibition was 2.83%.
With `COc1ccc(-c2csc(-c3cccs3)n2)cc1OC`, the inhibition is 5.61% (active).
To `C(=N\Nc1ccc2ccccc2n1)/c1ccc2c(c1)OCO2` belongs 2.84%; to `c1ccc(Cc2c(-c3ccco3)nc3c4ccccc4ccn23)cc1`, 8.27% (active); to `CCC(=O)Nc1ccc(-c2ccc(N3CCCCC3)nn2)cc1`, 2.89% (active).
For `O=c1c2c(nc3n1CCCCC3)sc1c(O)cccc12`, the inhibition was 7.48% (active).
To `Cc1nc2cc(NC(=O)Nc3cccc(F)c3)ccc2n1C` belongs 8.9% (active); to `CC(C)Cc1cc(C(=O)NCCc2ccccc2)no1`, 4.55% (active); to `CC(C)(O)C#Cc1ccc(CNC[C@H]2O[C@@H](n3cnc4c(=O)[nH]c(N)nc43)[C@H](O)[C@@H]2O)s1`, -0.84%.
To `O=C(Nc1ccccc1)c1ccc2c(c1)OCCCO2` belongs 7.83% (active); to `Cc1sc(NC(=O)c2ccc3ncsc3c2)c(C(N)=O)c1C`, 5.5% (active); to `CCc1ccc(NC2Nc3cc(C)nn3S2)cc1` (configuration not stated), 5.97% (active).
As for `O=C(NCC1CCCO1)c1cc2c(s1)CCCC2` (configuration not stated), the inhibition was 4.63% (active).
Turning to `CSCCC(NC(=O)c1ccco1)C(=O)Nc1cc(C)ccn1` (configuration not stated), the inhibition is 7.83% (active).
Turning to `O=C(O)c1cccc(N=NN2CCCCCC2)c1`, the inhibition was 8.65% (active).
`Nc1c(C(=O)Nc2ccc3c(c2)OCCO3)nnn1Cc1ccccc1`: the inhibition was 7.14% (active).
As for `Cc1c(C(=O)Nc2ccccn2)oc2ccc(Br)cc12`, the inhibition was 8.11% (active).
With `O=C(NC(=S)Nc1ccc(Cl)cc1Cl)C1CC1` the figure was 3.76% (active).
As for `COc1cc(/C=N/O)ccc1OCc1ccc([N+](=O)[O-])cc1`, the inhibition was 6.8% (active).
As for `Cc1ccc(S(=O)Cc2ccc(C(=O)N3CCN(C4CCCCC4)CC3)o2)cc1` (configuration not stated), the inhibition was 2.33%.
On to `COc1ccc(-c2cn3ccc(C)cc3n2)cc1`, for which the inhibition was 3.87% (active).
`COC(=O)Nc1nc2ccc(C(=O)C3CC3)cc2[nH]1`: the inhibition is -5.19%.
For `Cc1ccccc1Nc1nc(N)nc(CSc2ccccc2)n1`, the inhibition was 9.51% (active).
In the case of `Cc1ccnc(NC(=O)CCNS(=O)(=O)c2ccc(C)c(C)c2)c1`, the inhibition was 9.35% (active).
For the compound `Nc1ccc2nn(-c3ccc(Cl)cc3)nc2c1`, the inhibition is 10.2% (active).
For the compound `CN1OC[C@@H]2CN[C@H](c3ccc(-c4ccccc4)cc3)C[C@@H]21`, the inhibition is 5.72% (active).
On to `O=C(Nc1ccn(Cc2ccccc2)n1)c1n[nH]c([N+](=O)[O-])c1Cl`, for which the inhibition was 3.58% (active).
On to `O=C(CSc1cccc[n+]1[O-])c1ccc(-c2ccccc2)cc1`, for which the inhibition was 1.01%.
Turning to `COc1ccc(Nc2ncc(F)c(N3CCOCC3)n2)cc1`, the inhibition was 7.01% (active).
`CC[C@]1(O)C[C@@H]2CN(CCc3c([nH]c4ccccc34)[C@@](C(=O)OC)(c3cc4c(cc3OC)N(C)[C@H]3[C@@](O)(C(=O)OC)[C@H](OC(C)=O)[C@]5(CC)C=CCN6CC[C@]43[C@@H]65)C2)C1`: the inhibition is -6.49%.
For the compound `Cc1ccc(-c2nc3ccccc3[nH]2)cc1N`, the inhibition is 8.86% (active).
For `CC(C)c1ccc(Nc2ncccc2C#N)cc1`, the inhibition was 5.42% (active).
On to `CCOc1ccc(-c2nnc(-c3ccco3)o2)cc1`, for which the inhibition was 3.8% (active).
Regarding `CCN(c1ccccc1)S(=O)(=O)c1ccc(OCC(=O)N2CCCC2)cc1`, the inhibition is 1.13%.
`O=C(c1cc(-c2ccccc2O)on1)N1CCCC1`: the inhibition is 7.17% (active).
With `Fc1ccc2cnc(-c3ccccc3)cc2c1`, the inhibition was 5.1% (active).
Regarding `O=C(Nc1ccc(Cl)c(Cl)c1)c1ccccc1NC(=O)C1CC=CCC1C(=O)O` (configuration not stated), the inhibition was 4.5% (active).
Take `COc1cc(C2c3cc4c(cc3C(O)C3COC(=O)C23)OCO4)cc(OC)c1OC` (configuration not stated): the inhibition is -5.65%.
Take `CCc1ccc(NC(=O)N2CCc3ccccc3C2)cc1`: the inhibition was 2.82%.
Take `O=C(Nc1ccc2ccccc2c1[N+](=O)[O-])c1ccccc1`: the inhibition was 6.14% (active).
Regarding `CN1CCN(C(=O)c2ccc(-c3ccc(Br)cc3)o2)CC1`, the inhibition was 4.28% (active).
For the compound `Cc1cccc(NC(=O)/C=C/c2ccc3c(c2)OCO3)n1`, the inhibition was 6.21% (active).
Take `CC(Oc1ccccc1[N+](=O)[O-])C(=O)N/N=C/c1ccoc1` (configuration not stated): the inhibition was -0.59%.
With `O=C(NCCc1c[nH]c2ccccc12)c1cc2ccccc2oc1=O`, the inhibition was 7.29% (active).
In the case of `CCCOc1ccc(C(=O)NCCc2ccccc2)cc1`, the inhibition was 4.75% (active).
In the case of `CCCc1cc(C(=O)Nc2ccc(C(=O)OC)cc2)cs1`, the inhibition was 3.67% (active).
As to `Cc1ccc(-n2cc3ccc([N+](=O)[O-])cc3n2)cc1`, the inhibition was 6.18% (active).
With `O=C1C(C=NCC2CCCO2)=C(O)c2ccccc21` (configuration not stated), the inhibition is 4.34% (active).
